In the library only some 3.2% were active in any assay of this set; here they are far more common.
Tau fibril ThT – qHTS for Inhibitors of Tau Fibril Formation, Thioflavin T Binding; recombinant tau K18 P301L, heparin-induced fibrillization, ThT fluorescence; Potency, µM (series often up to 57.4 µM), most hits filed as inhibitors; 270,000 compounds, 2.1% hits; AID 1460, 2008; also: nearly all actives have a fitted effect of over 55% in size
Target sequence (P10636 561-689 P618L limits assumed): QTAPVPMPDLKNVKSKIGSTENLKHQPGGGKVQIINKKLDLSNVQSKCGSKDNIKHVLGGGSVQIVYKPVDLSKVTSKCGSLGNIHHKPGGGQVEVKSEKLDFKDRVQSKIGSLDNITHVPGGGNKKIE
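Heparin-induced fibrillization of the P301L-mutant K18 repeat-domain fragment of human tau was followed by ThT binding in quantitative high-throughput format.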
GoLoco inh red – qHTS Assay for Inhibitors of RGS12 GoLoco Motif Activity (Red Fluorophore) | Potency, µM (titrated, usually from 61.6 µM), most hits filed as inhibitors | 230,000 compounds, 0.44% hits | Guanine nucleotide-binding protein G(i) subunit alpha-1 (Homo sapiens), P63096 | Gai1:RGS12 GoLoco peptide FP, rhodamine, 10 min; active = well fitted inhibition curve with a large enough effect, not every such curve was filed as active; inactive = no such curve, though single readings can be large or run the other way; also: nearly all actives have a fitted effect of over 30% in size
Target sequence (P63096 whole entry, looked up): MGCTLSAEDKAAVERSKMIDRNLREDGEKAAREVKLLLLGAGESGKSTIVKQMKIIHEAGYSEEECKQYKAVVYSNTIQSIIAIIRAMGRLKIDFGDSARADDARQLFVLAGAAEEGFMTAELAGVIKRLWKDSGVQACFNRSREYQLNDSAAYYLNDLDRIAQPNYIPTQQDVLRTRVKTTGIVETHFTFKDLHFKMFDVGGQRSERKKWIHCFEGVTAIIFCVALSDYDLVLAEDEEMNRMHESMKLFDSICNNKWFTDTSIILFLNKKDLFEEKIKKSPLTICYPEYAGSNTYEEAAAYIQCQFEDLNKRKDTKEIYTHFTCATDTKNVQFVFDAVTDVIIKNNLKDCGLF
TR SRC2 fluor cs – Total Fluorescence Counterscreen for Inhibitors of the Interaction of Thyroid Hormone Receptor and Steroid Receptor Coregulator 2. Potency, µM (highest dose often 106 µM). 280,000 compounds, 0.29% hits. TRb/SRC2 Texas Red total fluorescence interference; active = well fitted curve in either direction with a large enough effect; inconclusive = small, poorly fitted or top-dose-only effect
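Human TRβ ligand-binding domain (0.6 uM) and Texas Red SRC2 peptide (20 nM) in Tris buffer with 1 uM T3 and 5% DMSO were incubated with pinned compound for 5 hr at ambient temperature. Total fluorescence was computed as S + 2P (555/632 nm).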
Tau fluor counter – Counterscreen qHTS for Inhibitors of Tau Fibril Formation, Fluorescence Polarization; Potency, µM (series often up to 57.7 µM); 280,000 compounds, 0.93% hits; tau K18 P301L (four-repeat tau fragment) Alexa594 fluorescence, heparin fibrillization; also: nearly all actives have a fitted effect of over 55% in size
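Human K18 P301L tau (15 uM unlabeled plus 0.24 uM Alexa 594-labeled, final) in 100 mM sodium acetate pH 7 was mixed with compound and 20 uM heparin and incubated 6 hr at 37 C.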
TRb-SRC2 inh – qHTS for Inhibitors of the Interaction of Thyroid Hormone Receptor and Steroid Receptor Coregulator 2; Thyroid hormone receptor beta (Homo sapiens), P10828; TRbeta-SRC2 peptide binding, fluorescence polarization; receptor liganded with 1 µM T3; Potency, µM (top dose mostly 106 µM), actives largely listed as inhibitors; 280,000 compounds, 0.065% hits; also: nearly all actives have a fitted effect of over 50% in size
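Human TRb ligand-binding domain (0.6 uM) is mixed with 20 nM Texas Red SRC2 peptide and 1 uM T3; after compound addition and 5 hr at ambient temperature, polarization is measured and normalized to unbound and bound controls.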
Tau fibril FP – qHTS for Inhibitors of Tau Fibril Formation, Fluorescence Polarization. AID 1468, 2008. 280,000 compounds, 0.39% hits. Potency, µM (titrated, usually from 57.7 µM), hits mostly inhibitors. K18 P301L tau heparin fibrillization, Alexa594 FP, 6 h; also: nearly all actives have a fitted effect of over 55% in size
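Human K18 P301L fragment (15 uM unlabeled plus 0.24 uM Alexa 594-labeled) in 100 mM sodium acetate pH 7 with compound, aggregation induced by 20 uM heparin for 6 hr at 37 C. ThT (30 uM) added for 1 hr, then Alexa 594 FP read.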
Of the large screens only hits and unclear results are named; the others gave an inactive call; [ ] = another dose, or the depositor's remark. Unless noted, calls follow the shape of the dose curve; as a rule, active = well fitted curve in the direction sought with a large enough effect; inconclusive = small, poorly fitted or top-dose-only effect, or another doubt; inactive = no such curve, though single readings can be large; an effect the other way counts as inactive or inconclusive.

CCN(C(=O)c1coc(=O)c(Br)c1)c1ccc2c(c1)OCO2	Tau fibril ThT 22.4µM, Tau fluor counter inconclusive, Tau fibril FP inconclusive
Cc1ccc(C2NC(=O)c3c(sc4c3CCN(C)C4)N2)s1 (stereo unspecified)	Tau fibril ThT 14.1µM, Tau fibril FP inconclusive
O=C(COc1cccnc1[N+](=O)[O-])c1ccc(Cl)s1	Tau fibril ThT 5µM, Tau fluor counter inconclusive, Tau fibril FP 10µM
Cc1nn(-c2ccccc2)c(Cl)c1/C=N/NC(=O)c1ccccc1NS(=O)(=O)c1cccs1	Tau fibril ThT inconclusive
Cc1cc(=O)oc2cc(NC(=O)[C@H](CCCCN)NC(=O)[C@H](CC3CCCCC3)NC(=O)OCC3c4ccccc4-c4ccccc43)ccc12	none (no result: Tau fibril ThT, GoLoco inh red, Tau fluor counter, Tau fibril FP)
COc1ccc(C2CC(c3ccccc3)Oc3cc(OC)ccc32)cc1 (stereo unspecified)	none (no result: Tau fibril ThT, GoLoco inh red, Tau fluor counter, Tau fibril FP)
O=C1C(Cl)=C(Nc2ccc3cn[nH]c3c2)C(=O)c2ccccc21	Tau fibril ThT 1.8µM, GoLoco inh red 7.9µM, Tau fluor counter 1.4µM[quencher], Tau fibril FP 7.9µM
COc1cc(OC)c2c(=O)c(-c3ccccc3)coc2c1	Tau fibril ThT inconclusive, TR SRC2 fluor cs inconclusive
COc1ccc(CNc2ncnc3ccc(-c4c(C)noc4C)cc23)c(OC)c1	none (no result: Tau fibril ThT, TR SRC2 fluor cs, Tau fluor counter, TRb-SRC2 inh, Tau fibril FP)
CCOC(=O)/C(C#N)=C1\C(=O)N(Cc2ccccc2)c2ccccc21	Tau fibril ThT 35µM, Tau fluor counter inconclusive, Tau fibril FP inconclusive
CC1(C)CC(=O)C(CC2=C(O)CC(C)(C)CC2=O)C(=O)C1	Tau fibril ThT 14µM, Tau fibril FP 28µM
O=C1NC(c2ccc(Br)cc2)Nc2sc3c(c21)CCC3 (stereo unspecified)	Tau fibril ThT inconclusive, Tau fibril FP inconclusive
Cc1ccc(/C(C#N)=C\c2cn(C)c3ccccc23)cc1	Tau fluor counter inconclusive
Cc1cccc(OCC(=O)N(Cc2ccc(N(C)C)cc2)Cc2ccco2)c1C	Tau fibril ThT inconclusive, TR SRC2 fluor cs 0.45µM[quencher], Tau fluor counter inconclusive (no result: GoLoco inh red)
S=C(Nc1ccc(Cl)cc1)NC1CCCCC1	none
COC/C=C/C1=CC2=CC(=O)C(C)(OC(=O)c3cnc4ccccc4n3)C(=O)C2=CN1Cc1ccc(OC)cc1 (stereo unspecified)	Tau fibril ThT 12.6µM, Tau fluor counter inconclusive, Tau fibril FP inconclusive
O=C(CSc1nccn1-c1ncc(C(F)(F)F)cc1Cl)c1ccc(Br)cc1	Tau fibril ThT 14µM, Tau fibril FP inconclusive
CC(C)(C)C1C/C(=C/c2ccccn2)C(=O)/C(=C/c2ccccn2)C1 (stereo unspecified)	Tau fibril ThT 11µM, Tau fibril FP inconclusive
COC(=O)C1=C[C@@H](C(=O)OC)C2C3=C(C(=O)[C@@]2(C)NC(=O)c2ccccc2)[C@H](c2ccccc2)n2c(=O)n(-c4ccccc4)c(=O)n2[C@@H]3C1 (stereo partly specified)	none (no result: Tau fibril ThT, GoLoco inh red, Tau fluor counter, Tau fibril FP)
O=C1SC(Cc2ccccc2)C(=O)N1c1ccccc1 (stereo unspecified)	none
COc1ccc(NC(=O)CN(C)S(=O)(=O)c2ccc3[nH]c4c(c3c2)CCCC4)cc1Cl	Tau fluor counter 14.1µM[quencher] (no result: GoLoco inh red)
CC1(C)Oc2ccc3ccc(=O)oc3c2/C(=C/Nc2ccc(O)cc2)C1=O	Tau fluor counter 13µM[quencher]
Cc1[nH]n(-c2ccccc2)c(=O)c1/C=C1/C=c2ccccc2=N1	Tau fibril ThT 2.2µM
COc1ccc(N/C(=C(/C(Cl)=C(Cl)Cl)[N+](=O)[O-])n2nnc3ccccc32)cc1OC	Tau fibril ThT 14µM, Tau fluor counter inconclusive, Tau fibril FP inconclusive
COc1ccc(NC(=O)Cn2c3ncccc3c(=O)n2-c2ccc(C)c(C)c2)c(OC)c1	none (no result: GoLoco inh red)
CCCCC/C=C\C/C=C\C/C=C\C=C\C(=O)CCCC(=O)O	none
C[N+](C)(C)CCCSc1nc2ccccc2[nH]1	none (no result: Tau fibril ThT, TR SRC2 fluor cs, Tau fluor counter, TRb-SRC2 inh, Tau fibril FP)

Screens deposited in PubChem by National Center for Advancing Translational Sciences (NCATS).
